Source: PubChem BioAssay
Values without a mark were called inactive. How the calls were made is not given here.

Each compound was assayed against Pantothenate synthetase (Mycobacterium tuberculosis (strain ATCC 25618 / H37Rv)) (UniProt P9WIL5) (assay: Recombinant Mtb pantothenate synthetase (PanC) inhibitors, coupled enzyme, confirmatory (AID 375;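 further: 0% = full reaction with vehicle and 100% = no enzyme background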)). Conditions: coupled enzyme assay; at 10 µM, stronger effect = higher value.
Pantothenate synthetase (Mycobacterium tuberculosis (strain ATCC 25618 / H37Rv)), sequence (P9WIL5 whole entry, looked up): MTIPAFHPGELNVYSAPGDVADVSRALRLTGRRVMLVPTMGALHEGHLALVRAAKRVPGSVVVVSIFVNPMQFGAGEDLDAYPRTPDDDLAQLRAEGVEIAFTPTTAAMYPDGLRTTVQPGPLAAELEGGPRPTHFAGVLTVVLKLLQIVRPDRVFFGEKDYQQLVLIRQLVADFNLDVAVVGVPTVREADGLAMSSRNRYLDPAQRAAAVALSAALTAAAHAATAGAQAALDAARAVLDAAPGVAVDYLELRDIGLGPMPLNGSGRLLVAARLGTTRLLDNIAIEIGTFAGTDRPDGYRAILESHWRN

Row | SMILES | inhibition
1 | CC1(C(=O)NC2CCCCC2)CCC(=O)N1Cc1cccs1 (configuration not stated) | 0%
2 | Cc1nc2c(-c3ccccc3)c(C)nn2c(C)c1CCC(=O)O | 0%
3 | CCOC(=O)Nc1c(C(=O)OC)[nH]c2cccc(OC)c12 | 0%
4 | O=C(Nc1ccc(N2CCOCC2)c(F)c1)c1ccncc1 | 0%
5 | COc1ccc(OCCSc2nc3ccccc3n2CC(=O)O)cc1 | 2%
6 | Nc1ncnc(Nc2ccccc2C(F)(F)F)n1 | 0%
7 | Cc1cc(=O)oc2cc(OCC#N)ccc12 | 0%
8 | CC(C)(Oc1ccc(CCNC(=O)c2ccc(Cl)cc2)cc1)C(=O)O | 0%
9 | COc1ccc(C(=O)CSc2nc(C)cc(=O)[nH]2)cc1 | 0%
10 | Cc1ccc(S(=O)(=O)N2CCN(CCO)CC2)cc1-c1nnc2c3ccccc3c(C)nn12 | 0%
11 | Cc1ccc(S(=O)(=O)CCc2nnc(NC(=O)c3cnccn3)s2)cc1 | 8%
12 | Cc1cccc(NC(=O)CS(=O)(=O)c2cn(C)c3ccccc23)c1 | 0%
13 | CCc1ccc(CN(C)CCc2ccccn2)cc1 | 1%
14 | Cc1cccc(NS(=O)(=O)c2cc(C(=O)OCC(=O)Nc3cc(C)on3)ccc2C)c1 | 0%
15 | Cc1ccc(S(=O)(=O)N(CC(=O)NCc2ccco2)Cc2ccccc2F)cc1 | 0%
16 | COc1ccc(-c2[nH]c(-c3cccc(OC)c3)nc2SCC(=O)NCc2ccco2)cc1 | 1%
17 | CC1(C)C(=O)Nc2ccccc2N1C(=O)COC(=O)Cn1cnc2ccccc2c1=O | 0%
